# Data: the supplement of paper PMC12669032
# Values without a mark were called inactive.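 Rule for the calls: active = AUC reduced over 20% with Padj below 0.05 in at least 2 of 3 replicates; inactive = otherwise.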
# Tests used:
# Assay in all cases: growth AUC relative to DMSO control (median of replicates) (fraction); higher = more growth (less inhibition), active = hit call of the paper
# Conditions in all cases: 20 µM; 24 h
# [1] = test system: Coprococcus comes
# Outline: (§1)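 Three biological replicates, each grown on a separate day, were combined as a median for every value. In each, a gut bacterial monoculture in mGAM started at OD600 0.05 and grew anaerobically at 37 °C with 20 µM compound (1% DMSO), with OD600 read hourly over 24 h. Area under the growth curve was normalised against the plate median of solvent-only wells, or against row and column medians on the industrial chemical plate, after the minimum OD was set to 0.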
# [2] = test system: Escherichia coli ED1a
# Outline: as §1
# [3] = test system: Escherichia coli IAI1
# Outline: as §1
# [4] = test system: Eubacterium rectale
# Outline: as §1
# [5] = test system: Fusobacterium nucleatum subsp. animalis
# Outline: as §1
# [6] = test system: Lactobacillus gasseri
# Outline: as §1
# [7] = test system: Lactobacillus paracasei
# Outline: as §1
# [8] = test system: Odoribacter splanchnicus
# Outline: as §1
# [9] = test system: Parabacteroides distasonis
# Outline: as §1
# [10] = test system: Parabacteroides merdae
# Outline: as §1
# [11] = test system: Roseburia intestinalis
# Outline: as §1
# [12] = test system: Streptococcus salivarius
# Outline: as §1
SMILES,growth AUC [1],growth AUC [2],growth AUC [3],growth AUC [4],growth AUC [5],growth AUC [6],growth AUC [7],growth AUC [8],growth AUC [9],growth AUC [10],growth AUC [11],growth AUC [12]
CON=C(Cc1cccnc1)c1ccc(Cl)cc1Cl,0.94,1,0.986,0.919,1.03,1.03,1.18,0.821,1.04,1.01,1.05,0.997
Oc1cccc2ccccc12,0.96,0.994,0.982,0.957,0.988,0.976,1.02,0.975,0.983,0.997,0.952,0.986
CC(C)(c1ccc(O)cc1)c1ccc(O)cc1,1.01,0.994,0.989,1.04,1.1,1,1.04,1.07,1.38,1.07,1.06,1.01
CCCN(CCC)C(=O)SCC,0.969,0.967,1.01,0.944,0.893,1.03,1.02,1,1.03,0.984,0.948,1
C=CCc1ccc(OC)c(OC)c1,1.01,0.994,1.04,1,1.06,1.03,1,0.694 (active),1.3,1.04,1.03,1.02
CCCOC(=O)c1ccc(C(=O)OCCC)nc1,1.05,1,1,1.03,0.944,0.966,0.861,1.07,1,0.986,0.977,0.996
CCOC(=O)C1=NN(c2ccc(Cl)cc2Cl)C(C)(C(=O)OCC)C1 (centres undefined),0.97,0.993,0.989,0.903,0.985,1.06,0.883,1.04,0.918,0.928,0.952,0.994
N#CC(=NOCC1OCCO1)c1ccccc1,1.01,0.971,0.982,1.06,0.99,0.962,1.01,1.11,0.981,0.931,0.968,0.976
O=[N+](Nc1ccccc1)c1ccccc1,0.959,0.993,0.955,0.921,0.978,0.973,1.04,0.973,0.976,0.986,0.944,1.06
CCc1cccc(C)c1NC(C)C(=O)O (racemic),1.04,0.986,0.977,1.19,1.04,0.97,0.968,0.999,0.978,1,1.04,1.02
CCCNCCOc1c(Cl)cc(Cl)cc1Cl,0.927,0.944,0.953,0.924,0.918,0.953,0.966,0.999,0.972,0.997,0.946,0.964
CCSC(=O)N(CC(C)C)CC(C)C,1.02,1.02,1.02,0.903,1.03,1.22,0.942,0.985,0.993,0.987,1.01,0.997
